Experimental findings from PubChem BioAssay (NCI) are described below.

The panel holds about 83,000 compounds, 20% with a hit somewhere; the sample as a whole holds those more often.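 Activity criterion: percent growth below 10, measured after cells in 96-well plates were exposed to a single compound concentration for 48 hours.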 Activity calls are given as the source filed them.

The test system of the assay is SK-MEL-2 melanoma. As to the kind of experiment: NCI-60 one-dose screen, 48 h (100 = growth as untreated, 0 = no growth, -100 = all killed). Particulars: 10 µM unless noted. Here is the method:
Growth inhibition of the SK-MEL-2 human tumor cell line is measured as a screen for anti-cancer activity. Cells are grown in 96 well plates and exposed to the test compound for 48 hours. Compounds are tested at a single concentration, which is 10^-5 M for most compounds. The reported endpoint is percent growth (GI% or GIPRCNT), where numbers from 0 - 100% represent growth inhibition, and numbers from -100% - 0 represent cell death. For example, a value of 40 represents 60% growth inhibition. A value of 0 means no net growth occurred over the course of the experiment. A value of -40 indicates 40% of cells at the beginning of the experiment died by the end of the experiment. A value of -100 means all cells are dead at the end of the experiment.
NCI-60 Human Tumor Cell Lines Screen was performed using the standard one-dose NCI protocol, which is described in more detail at https://dtp.cancer.gov/discovery_development/nci-60/default.htm.
Compounds with GIPRCNT values below 10 were considered active. Activity score was based on GIPRCNT using the following formula: […]
Score is 0 for GIPRCNT values of 100 or above, 50 for GIPRCNT values of 0, and 100 for GIPRCNT values of -100.
On to `Cc1nc([P+](c2ccccc2)(c2ccccc2)c2ccccc2)c(N2CCCCC2)o1`, for which the growth is 41.2% (inactive). With `COc1ccc(NC(=O)c2ccc(Nc3ncnc4c3cnn4-c3cccc(F)c3)cc2)cc1`, the growth is 104% (inactive). The result for `COc1ccc(C2CC(n3ccnc3)c3cc(OC)c(OC)c(OC)c32)cc1O` (stereo not given) reads 89.6% (inactive). The result for `COc1cc(C=Nc2oc(-c3ccccc3)c(-c3ccccc3)c2C#N)cc(CN2CCCC2)c1O` reads 105% (inactive); that for `O=c1cc(C(F)(F)F)c2cc(-c3cc4ccccc4c(=O)o3)c(O)cc2o1`, 46.1% (inactive). The result for `CNC(=O)c1cc(Oc2ccc3c(c2)sc2nc(-c4ccc(Cl)c(C(F)(F)F)c4)cn23)ccn1` reads 59.4% (inactive); that for `COc1ccc2c(c1)CC[C@@H]1[C@@H]2CC[C@]2(C)c3c(cc(C#N)c4c3sc3ccccc34)C[C@@H]12`, 109% (inactive). With `CC(C)C1C2=C(NCCN1C(=O)c1ccncc1)C(C)(C)N(Cc1ccccc1)C2=O` (stereo not given), the growth is 97.4% (inactive).

For `CC(C)Cc1nc(Nc2ccccc2)[nH]c(=O)c1C#N`, the growth is 40.5% (inactive). In the case of `O=C(/C=C/C12c3ccccc3C(c3ccccc31)C1C(=O)NC(=O)C12)c1ccc(I)cc1` (stereo not given) it was 56.7% (inactive); in that of `CS(=O)(=O)Nc1cc(-c2ccc3ncnc(Nc4ccc(F)c(Cl)c4)c3c2)ccc1Cl`, 62.5% (inactive).

Regarding `CCOC(=O)/C(=C(/C)NCC(C)C)c1cc(O)c(O)c2c(C)cc(=O)[nH]c12`, the growth is 69.1% (inactive). In the case of `C=CN(C(=O)N1CCN(c2cc3c(cc2F)c(=O)c(C(=O)O)cn3C2CC2)CC1)c1nc(-c2ccc(Cl)cc2)cs1` it was 86.5% (inactive).

In the case of `O=C1/C(=C/c2cccc(Br)c2)COc2ccc(O)cc21`, the growth is 79.2% (inactive). In the case of `O=C(/C=C/c1ccco1)Nc1ncc(Cc2cc(Cl)ccc2Cl)s1` it was 36.3% (inactive); in that of `O=C(/C=C/c1cn(-c2ccccc2)nc1-c1ccccc1)CCC(=O)NO`, 99% (inactive). `Cc1cccc(-c2nc(C(C)C)sc2-c2ccnc(NCCCNS(=O)(=O)c3ccc(Cl)cc3)c2)c1`: the growth is 79% (inactive). In the case of `Cc1cc(C)c2c(c1)N(C)c1ncnc(-n3c(C)nc4cc(C)ccc43)c1CC2C` (stereo not given) it was 46.7% (inactive). With `Cc1ccc(-c2csc(NC(=O)CSc3nc(N)cc(N)n3)n2)cc1`, the growth was 51.6% (inactive). The result for `COc1cc2c(cc1-c1c(C)noc1C)ncc1nc(CN3CCOCC3)n([C@H](C)COC(F)F)c12` reads 36.7% (inactive); that for `COc1cc(Cc2cc(-c3ccccc3)nn(Cc3ccccc3)c2=O)cc(OC)c1OC`, 38.4% (inactive); that for `O=C(O)CC(C(=O)O)/C(=C\c1ccccc1)c1ccccc1` (stereo not given), 109% (inactive).

Turning to `COc1cc(C[C@H]2COc3cc(O)cc(O)c3C2=O)ccc1O`, the growth was 13.2% (inactive).

As to `Nc1nc(N(Cc2ccccc2)c2ccccc2)c2cn[nH]c2n1`, the growth is 111% (inactive). In the case of `CCOC(=O)c1cn2ncnc(Oc3ccc(NC(=O)NC4CC4)c(Cl)c3)c2c1C` it was 110% (inactive); in that of `CCN1C(=O)N(CC)C2C1NN=c1s/c(=C\c3ccc(OC)cc3)c(=O)n12` (stereo not given), 34.5% (inactive); in that of `O=S(Nc1ccccc1)c1ccc(Cl)cc1` (stereo not given), 95.2% (inactive). As for `Fc1cc2[nH]ncc2c2c3c(c(-c4cn[nH]c4C(F)(F)F)nc12)CCCC3`, the growth is -22.1% (active).

Regarding `COc1cc(/C=C/C(=O)N2CCN(C(=O)c3cc(OC)c(OC)c(OC)c3)CC2)ccc1OCCCOc1cc2c(cc1OC)C(=O)N1CCC[C@H]1C=N2`, the growth is -42.4% (active).

Take `COc1ccc(OC)c(Nc2nnc(-c3cc(OC)c(OC)c(OC)c3)o2)c1`: the growth was 99.7% (inactive). The result for `O=CCCCOCc1ccccc1` reads 104% (inactive); that for `COC(=O)c1c2c(c[n+]([O-])c1C)C(=O)C=C(NCc1ccccc1)C2=O`, -70.8% (active); that for `Cc1nc2ccccc2c(/C=C/c2ccc(F)cc2)c1C(=O)/C=C/c1ccccc1`, 14.2% (inactive). The result for `CCN1CCN(CCNc2nccc(-c3c(-c4ccc(F)c(O)c4)nc4occn34)n2)S1(=O)=O` reads 1.39% (active). The result for `C#CCOc1ccc2nc(CCl)c(Cl)c(Nc3cccc(C(F)(F)F)c3)c2c1` reads 84.4% (inactive); that for `Cc1cccc(NC(=O)Cn2cc(CN3CCN(c4ccnc5cc(Cl)ccc45)CC3)nn2)c1`, 108% (inactive). In the case of `C[N+]1=C(/C=C/c2ccccc2Cl)C(C)(C)c2ccccc21`, the growth was 109% (inactive).

For the molecule `CC1=C2[C@@H](CC1)[C@]1(C)O[C@@](C3CCNCC3)(C[C@H]1OC(=O)CO)[C@H]2OC(=O)/C=C/c1ccccc1`, the growth is 106% (inactive). In the case of `O=C(Nc1ccc(Nc2ccncc2)cc1)c1ccc(Nc2ccnc3ccc([N+](=O)[O-])cc23)cc1` it was 111% (inactive).

On to `O=S(O)c1cc(Cl)cc(Cl)c1OCc1ccccc1`, for which the growth was 105% (inactive).
